LMNA splice mod = changes lamin A minigene splicing in HeLa cells; HeLa LMNA splicing GFP/RFP minigene ratio, 48 h; Potency, µM (series often up to 46.1 µM), for the others: top-dose ratio change, negative = inhibition, actives largely listed as inhibitors; 0.01% of 200,000 active; active = well fitted inhibition curve with a large enough effect in the signal ratio, with a control signal flat, not every such curve was filed as active; inconclusive = small, poorly fitted or top-dose-only effect, or effect the other way, or a change in a side signal; the % refers to the signal ratio
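Read-out is the ratio of GFP to DsRed2 object intensity, acquired by 488 nm laser-scanning cytometry on HeLa lamin A-EGFP minigene reporter cells. Compound incubation 48 hrs at 37 °C in Opti-MEM with 2% FBS; DMSO 0.5% final.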
GAA glycogen = alters human alpha-glucosidase cleavage of glycogen | P10253 | recombinant GAA, glycogen substrate, Amplex Red glucose oxidase fluorescence | Potency, µM (titrated, usually from 76.4 µM), for inactives: top-dose activity change, negative = inhibition, most hits filed as inhibitors | 0.38% of 300,000 active | AID 2100;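 also: 0% = full enzyme reaction and -100% = no-enzyme basal signal; the screen sought inhibitors and activators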
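qHTS, 1536-well; enzyme 4 nM final; cpd up to 77 uM; substrate bovine liver glycogen 30 ug; 50 mM citrate/phosphate pH 5.0, 0.01% Tween-20; 37 C, 40 min; Amplex Red detection 45 min RT; Hill fit → AC50.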
N370S GC mod = N370S glucocerebrosidase modulation, Gaucher chaperone candidate; P04062; N370S GC spleen homogenate, 4MU-glucoside fluorescence; Potency, µM (top dose mostly 59.4 µM), for inactives: at the top dose activity change, negative = inhibition, actives largely listed as inhibitors; 0.092% of 330,000 active;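 also: 0% = full enzyme activity and -100% = no enzyme basal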
GAA inhib = alpha-glucosidase (human) inhibition; 0.005% of 200,000 active; Potency, µM (series often up to 76.9 µM), for inactives: at the highest dose activity change, negative = inhibition, most hits filed as inhibitors; purified human GAA, 4-MU-alpha-glucoside fluorescence; P10253;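 also: plate controls were uninhibited enzyme wells for no effect and no-enzyme background for full effect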
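Read-out is 4-methylumbelliferone fluorescence (Ex 365/Em 440 nm) after NaOH/glycine stop at pH 10. Enzyme 4 nM, substrate 400 uM, pH 5.0 citrate buffer, 20 min room temperature; AC50 from Hill-equation concentration-response.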
GAA spleen mod = inhibits or activates alpha-glucosidase in human spleen homogenate. AID 2112. Potency, µM (doses to about 79.9 µM), for the others: at the highest dose activity change, negative = inhibition, most hits filed as inhibitors. human spleen homogenate, 4-MU-alpha-glucoside fluorescence. 0.006% of 240,000 active;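 also: 0% = enzyme with vehicle and -100% = no enzyme basal signal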
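Enzyme source: human spleen homogenate, 1 ug/well. Buffer 50 mM citric acid/K phosphate pH 5.0, 0.01% Tween-20. 4-MU-alpha-glucoside 1 mM; 37 C x 40 min; NaOH/glycine stop; fluorescence.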
Starred values were filed as active, the others as inactive; ? = inconclusive; . = not tested or not shown; [ ] = remark or other dose. Compounds with a hit are over-represented: about 0.42% of the library has one in this group of screens. Unless noted, calls follow the shape of the dose curve; as a rule, active = well fitted curve in the direction sought with a large enough effect; inconclusive = small, poorly fitted or top-dose-only effect, or another doubt; inactive = no such curve, though single readings can be large; an effect the other way counts as inactive or inconclusive. Unless noted, % is scaled to controls: 0 for no effect and ±100 for the full control effect; potency is read from the fitted curve at half-maximal effect.

SMILES | LMNA splice mod | GAA glycogen | N370S GC mod | GAA inhib | GAA spleen mod
Cc1cccc(NS(=O)(=O)c2ccc(C(=O)N3CCN(c4ccccc4O)CC3)cc2)c1C | . | 4.47µM* | -5.4% | . | .
Oc1ccccc1-c1nc2cnccn2c1Nc1ccc2c(c1)OCCO2 | -9.4% | 7.88µM* | 15.1% | ? | -3.1%
CC(=O)c1ccc(NC(=O)COc2ccccc2-c2nc(C)no2)cc1 | . | 7.08µM* | . | . | .
Cc1ccc(OCCC(=O)N2CCN(c3ccc(O)cc3)CC2)cc1 | . | 12.6µM* | -2.2% | . | -9.7%
CCOc1cc(/C=N/N=C(N)N)ccc1OCc1ccc(Cl)cc1 | ? | 1.4% | -1.6% | ? | -3.6%
CCOC(=O)NC1(Nc2ccc(Cl)cn2)Oc2ccccc2O1 | ? | 22.2µM* | -1.9% | 2.8% | -2.9%
C=CCc1ccc(O)c(-c2ccc(O)c(CC=C)c2)c1 | . | 35.5µM* | -10.5% | . | -11.4%
COCCn1c(=O)c(C)nc2cnc(N3CCN(C)CC3)nc21 | 6.8% | . | -23.1% | . | -2.3%
Cc1ccc(NC(=O)c2cc(C(C)(C)C)nn2Cc2ccccc2)cc1 | . | -6.4% | 9.3% | -16.4% | -10.2%
CCOC(=O)Cc1csc(NC(=O)Nc2ccc(OC(F)(F)F)cc2)n1 | . | -0.5% | 7.9% | 0.5%[15.4 µM] | -8.7%
Cc1nnc2c3ccccc3c(-c3cccs3)nn12 | 7.94µM* | 5.8% | 17.8% | 2.2% | 5.7%
S=C(Nc1ccccc1)N1CCC(C2CCN(C(=S)Nc3ccccc3)CC2)CC1 | . | -8.1% | 5.7% | 0.2% | -0.3%
O=[N+]([O-])c1ccc(N/N=C/c2cccc(O)c2O)cc1 | . | ? | -23.5% | . | .
COc1cc(Nc2nc3c(S(=O)(=O)c4cccc(Cl)c4)nnn3c3ccsc23)cc(OC)c1 | . | -0.9%[76.3 µM] | . | . | .
Cc1ccn2c(Nc3ccc4c(c3)OCO4)c(-c3ccc(C)o3)nc2c1 | . | 3.98µM* | . | . | .
CC(C)(C)c1cc(/C=C(\C#N)C(N)=S)cc(C(C)(C)C)c1O | ? | . | 12.1% | . | 2.4%
Cc1ccc(C)c(NC(=S)NNC(=O)c2ccco2)c1 | 5.2% | 22.4µM* | -4.8% | -0.1% | -0.1%
COc1cccc(C2CC(=O)N3CN(C4CCCCC4)CSC3=C2C#N)c1 (centres undefined) | . | 1.5%[76.3 µM] | . | . | .
COc1cccc(-c2nc(NCCc3c[nH]c4ccc(OC)cc34)c3ccccc3n2)c1 | ? | . | 14.1µM* | . | 2.3%
C[Si](C)(C)C#Cc1ccccc1NC(=S)Nc1ccccc1 | . | . | 4.3% | . | -14.3%
CC(C)=CC[C@@H](O)C1=CC(=O)c2c(O)ccc(O)c2C1=O | . | . | -15.1% | . | -7.4%
Cc1cc(C)cc(N2C(N)=NC(N)=NC2c2cccc(Cl)c2)c1 (centres undefined) | . | -13.3% | -24.6% | . | .
Nc1ccc(-c2n[nH]c(=O)c3ccccc23)cc1N | -6.1% | 17.8µM* | -11.1% | ? | -12.0%
CCOC(=O)Cc1csc(NC(=O)NC2(C(F)(F)F)Oc3ccc(Cl)cc3O2)n1 (centres undefined) | ? | 11.1µM* | -9.5% | -0.8% | -1.2%
Fc1ccccc1NC(=S)NNc1ncc(C(F)(F)F)cc1Cl | -8.7% | 28.2µM* | -2.3% | -10.5% | -1.5%
SMILES | LMNA splice mod | GAA glycogen | N370S GC mod | GAA inhib | GAA spleen mod
C=C(C)/C=N/NC(=S)Nc1ccc(S(=O)(=O)N2CCOCC2)cc1 | . | 25.1µM* | -6.9% | . | 12.4%
CCCC[C@@H](C)/C=C(C)/C=C(\C)C(=O)NC1=C[C@@](O)(/C=C/C=C/C=C/C(=O)NC2=C(O)CCC2=O)[C@@H]2O[C@@H]2C1=O | . | . | 0.2% | . | 0.7%
CC(=O)c1cc2cc(O)ccc2o1 | ? | -0.9% | ? | ? | ?
CCc1ccc(NC2CC(=O)N(CCc3ccc(OC)c(OC)c3)C2=O)cc1 (centres undefined) | ? | -21.1% | 19.7% | 4.3% | -13.8%
COc1ccc(-c2cc(C3C4C=CCC(C)C4C(=O)N3Cc3ccccc3)ccc2F)cc1OC (centres undefined) | . | . | -0.2% | . | -8.0%
COc1ccc(C2=Nn3c(nnc3-c3ccc(OC)c(OC)c3)SC2)c(OC)c1 | . | . | 9.7% | . | -11.6%

Assay outcomes from PubChem BioAssay.
